DT40 TDP1 CPT: growth inhibition of DT40 Tdp1-/-;hTDP1 cells with camptothecin (screen for TDP1 inhibitors); chicken DT40 Tdp1-/-;hTDP1 cells + 20 nM CPT, ATP luminescence, 48 h; Potency, µM (doses to about 46.2 µM), usual class: inhibitors; 12% of 420,000 active; AID 686979; note: nearly all actives have a fitted effect of over 55% in size
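Cell growth measured by CellTiter-Glo luminescence after a minimum 48 h, 37 C compound exposure with 20 nM CPT in Tdp1-knockout DT40 cells stably expressing hTDP1, seeded 400/well; qHTS titration format.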
DT40 TDP1 no CPT: qHTS for Inhibitors of human tyrosyl-DNA phosphodiesterase 1 (TDP1): qHTS in cells in absence of CPT. DT40 Tdp1-/- hTDP1 cells, no CPT, ATP luminescence, 48 h. Potency, µM (titrated, usually from 46.2 µM), usual class: inhibitors. 15% of 420,000 active. AID 686978, 2013; note: nearly all actives have a fitted effect of over 55% in size
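Growth of hTDP1-complemented DT40 Tdp1-knockout cells is measured by ATP luminescence after at least 48 hr compound exposure at 37 °C, with DMSO substituting for the 20 nM CPT used in the parallel screen.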
TDP1 block: TDP1 (human) enzyme inhibition | Q9NUW8 | recombinant TDP1, AlphaScreen DNA substrate cleavage | Potency, µM (highest dose often 130 µM), most hits filed as inhibitors | 0.28% of 350,000 active; note: nearly all actives have a fitted effect of over 40% in size
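Signal: AlphaScreen proximity between streptavidin donor and anti-FITC acceptor beads on intact substrate. Reaction: Tdp1 1 nM, substrate 15 nM final, 5 min RT after 15 min compound preincubation.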
ClpP mod: qHTS Assay for Activators of ClpP | purified B. subtilis ClpP, FRET peptide cleavage, 20 min | 1.9% of 340,000 active | Potency, µM (top dose mostly 57.5 µM) | ATP-dependent Clp protease proteolytic subunit (Bacillus subtilis (strain 168)), P80244; active = well fitted falling curve with a large enough effect; inconclusive = small, poorly fitted or top-dose-only effect; inactive = no such curve, though single readings can be large or run the other way; note: the source files actives as falling curves though it sought activators and does not explain the sign; nearly all actives have a fitted effect of over 65% in size
Target sequence (P80244 whole entry, looked up): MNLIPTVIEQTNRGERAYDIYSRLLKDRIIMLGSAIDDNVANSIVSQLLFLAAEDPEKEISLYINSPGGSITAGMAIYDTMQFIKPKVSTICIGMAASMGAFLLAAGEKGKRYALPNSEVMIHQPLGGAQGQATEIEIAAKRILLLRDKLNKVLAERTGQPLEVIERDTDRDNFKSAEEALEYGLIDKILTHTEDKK
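ClpP 10 microg/mL final, pH 8 Tris/KCl buffer with BSA, glycerol, Tween-20; compound pinned in; FRET-FV substrate; RT 20 min; Ex320/Em430; ΔFRET vs ADEP 5.8 microM, DMSO, no enzyme.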
Of the large screens only hits and unclear results are named; the others gave an inactive call; ! = a repeat was not active. Hits are enriched below; roughly 17% of the tested compounds scored in any of these assays. Unless noted, calls come from the whole dose curve; as a rule, active = well fitted curve in the direction sought with a large enough effect; inconclusive = small, poorly fitted or top-dose-only effect, or another doubt; inactive = no such curve, though single readings can be large; an effect the other way counts as inactive or inconclusive.

COCCc1nn2c(=O)cc(COC(=O)c3ccc(Br)cc3)nc2s1	none
COc1cc2c(c(OC)c1OC)-c1c(cc3c(c1OC)OCO3)C1OC2[C@@H](C)[C@H]1C (some centres undefined)	DT40 TDP1 CPT inconclusive, DT40 TDP1 no CPT inconclusive
COC(=O)c1c(SCC(=O)Nc2cc(F)ccc2F)[nH]c2ccc(C)cc2c1=O	DT40 TDP1 CPT 8.2µM, DT40 TDP1 no CPT 8.2µM
Cc1cc(OCC(=O)NCCCn2ccnc2)c2c(C)cc(=O)oc2c1	none
COc1ccccc1-c1cc2nc(C)c(CCC(=O)NC(C)CCc3ccco3)c(C)n2n1 (centres undefined)	DT40 TDP1 CPT 23µM, DT40 TDP1 no CPT 21µM
Cc1ccc2c(c1)-n1c(nc3cc(Cl)ccc3c1=O)C(CC(C)C)NC2=O (centres undefined)	none (no result: DT40 TDP1 CPT, DT40 TDP1 no CPT, ClpP mod)
Nc1ccc(C(=O)OCC(=O)N2c3ccccc3Sc3ccccc32)cc1[N+](=O)[O-]	DT40 TDP1 CPT inconclusive, DT40 TDP1 no CPT 7.3µM
COC(=O)N[C@@H](c1cccc(F)c1)[C@@H](C)[N+](=O)[O-]	none (no result: DT40 TDP1 CPT, DT40 TDP1 no CPT, ClpP mod)
OC[C@@H](O)C(O)[C@H](O)CO	none (no result: TDP1 block, ClpP mod)
CS(=O)(=O)N(Cc1ccccc1)c1ccc(C(=O)Nc2ccc(Cl)cc2)cc1	DT40 TDP1 CPT inconclusive, DT40 TDP1 no CPT 5.8µM
O=C(Nc1ccncc1)Nc1ccc(Cl)cc1	DT40 TDP1 CPT inconclusive, DT40 TDP1 no CPT inconclusive
COc1ccccc1/C=C/c1onc(C)c1S(=O)(=O)N1CCC(C(=O)NC(C)C)CC1	none (no result: TDP1 block)
CCn1cc(S(=O)(=O)Nc2cc(F)ccc2C)cn1	none (no result: ClpP mod)
O=C1c2ccccc2-c2nc3ccccc3nc21	DT40 TDP1 CPT inconclusive, DT40 TDP1 no CPT inconclusive
COc1ccc(C(=O)CN2Cc3ccccc3C2=N)cc1	DT40 TDP1 CPT 16µM, DT40 TDP1 no CPT 18µM (no result: TDP1 block)
CNC(=O)c1[nH]nc2c1CCc1ccccc1-2	none (no result: TDP1 block)
O=Cc1cc2ccccc2cc1O	DT40 TDP1 CPT inconclusive (no result: TDP1 block)
Cc1noc(/C=C/c2ccccc2F)c1S(=O)(=O)N1CCC(C(=O)Nc2ccc(C#N)cc2)CC1	DT40 TDP1 CPT 12µM, DT40 TDP1 no CPT 8.2µM, ClpP mod inconclusive
Cc1ccccc1N1CCN(C(=O)c2ccccc2NC(=O)/C=C\C(=O)O)CC1	DT40 TDP1 CPT inconclusive, DT40 TDP1 no CPT inconclusive
CCCCOc1ccc(C(=O)NCCc2csc3nc(-c4ccccc4F)nn23)cc1	DT40 TDP1 CPT 26µM, DT40 TDP1 no CPT inconclusive
CC1(C)Cc2ccccc2-c2nc3ccccc3c(=O)n21	DT40 TDP1 CPT inconclusive, DT40 TDP1 no CPT 12µM
Cc1c(O)cccc1C(=O)N[C@@H](CSc1ccccc1)[C@H](O)CN1C[C@H]2CCCC[C@H]2C[C@H]1C(=O)NC(C)(C)C	DT40 TDP1 CPT 9.2µM!, DT40 TDP1 no CPT 23.1µM!
C=CCN1C(c2ccccc2)=CS/C1=C(\C#N)c1nnc2n1CCCCC2	DT40 TDP1 CPT inconclusive, DT40 TDP1 no CPT inconclusive
CCCCCCC1CC(=CN(C)C)C(=O)O1 (centres undefined)	DT40 TDP1 CPT inconclusive, DT40 TDP1 no CPT 16µM (no result: TDP1 block)
COc1ccc(-c2nc3cnc(OC)nc3n(Cc3cccs3)c2=O)cc1	DT40 TDP1 no CPT inconclusive (no result: TDP1 block, ClpP mod)
Oc1ccc(Cc2ccccc2)c2cccnc12	DT40 TDP1 CPT 4.6µM, DT40 TDP1 no CPT 2.1µM (no result: TDP1 block, ClpP mod)
CC(=O)N1c2ccccc2C(=O)C1N1CCN(c2ccccc2F)CC1 (centres undefined)	DT40 TDP1 CPT inconclusive, DT40 TDP1 no CPT inconclusive
Cc1ccc2oc(C(=O)N(Cc3ccccc3F)C3CCS(=O)(=O)C3)c(C)c2c1 (centres undefined)	DT40 TDP1 CPT inconclusive, DT40 TDP1 no CPT 23µM
COCCNc1nc(NCc2cccs2)nc2ccsc12	DT40 TDP1 CPT inconclusive, DT40 TDP1 no CPT 26µM (no result: TDP1 block)
CC(C)c1ccc(NC(=O)C2(C)Cc3c(-c4ccc(N(C)C)cc4)ccnc3O2)cc1 (centres undefined)	DT40 TDP1 CPT inconclusive, DT40 TDP1 no CPT 16µM (no result: TDP1 block)
Cc1ccc(Cl)cc1N1CCN(C(=O)c2cc(S(=O)(=O)N3CCCC3)cn2C)CC1	DT40 TDP1 CPT 16.4µM, DT40 TDP1 no CPT 23.1µM
CC(C)OCCCNC(=O)COCC(=O)Nc1ccc(OCCc2ccccc2)cc1	DT40 TDP1 CPT 18µM, DT40 TDP1 no CPT 13µM (no result: TDP1 block)
OCCN(Cc1ccccc1)Cc1cccc(Cl)c1Cl	DT40 TDP1 CPT inconclusive, DT40 TDP1 no CPT inconclusive, TDP1 block 15.8µM
O=c1[nH]c2nc(Br)[nH]c(=O)c2[nH]1	none (no result: TDP1 block, ClpP mod)
CCCCn1c(-c2csc(CC)c2)n[nH]c1=S	DT40 TDP1 CPT 20.6µM, DT40 TDP1 no CPT inconclusive
Cc1sc2ncn(CC(=O)N3CCN(c4cccc(Cl)c4)CC3)c(=O)c2c1S(=O)(=O)N1CCC(C)CC1	DT40 TDP1 CPT inconclusive, DT40 TDP1 no CPT 23.1µM
CC[C@@H](C)CCCCC(=O)N[C@@H](CCNCS(=O)(=O)O)C(=O)N[C@H](C(=O)N[C@@H](CCNCS(=O)(=O)O)C(=O)N[C@H]1CCNC(=O)[C@H]([C@@H](C)O)NC(=O)[C@H](CCNCS(=O)(=O)O)NC(=O)[C@H](CCNCS(=O)(=O)O)NC(=O)[C@H](CC(C)C)NC(=O)[C@@H](CC(C)C)NC(=O)[C@H](CCNCS(=O)(=O)O)NC1=O)[C@@H](C)O	DT40 TDP1 CPT inconclusive, DT40 TDP1 no CPT 9.4µM (no result: TDP1 block, ClpP mod)
COc1cccc(-c2nc(NCc3ccccc3)c3ccccc3n2)c1O	DT40 TDP1 CPT inconclusive, DT40 TDP1 no CPT inconclusive (no result: TDP1 block)
COc1ccccc1Nc1nn2c(=O)c3ccc(C(=O)NCc4cccs4)cc3nc2s1	DT40 TDP1 CPT 13µM, DT40 TDP1 no CPT 16µM (no result: TDP1 block)
NC(=O)c1ccc(-c2ccc(Br)cc2)o1	ClpP mod 28µM
O=C1c2ccccc2-c2nc3ccccc3n21	DT40 TDP1 no CPT inconclusive
CC(C)(C)c1ccc(S(=O)(=O)c2cn(CC(=O)Nc3ccccc3)c3ccccc3c2=O)cc1	DT40 TDP1 CPT inconclusive, DT40 TDP1 no CPT inconclusive
CCOc1cccc2cc(-c3nc(-c4ccccc4C)no3)c(=O)oc12	DT40 TDP1 no CPT inconclusive
COc1ccc(NC(=S)N2CCNC(=O)C2CC(=O)Nc2cccc(Cl)c2C)cc1 (centres undefined)	none
CCCS(=O)(=O)NC(=O)C1(C)CCN(C(=O)c2ccc(C(F)(F)F)nc2C)C1 (centres undefined)	none (no result: TDP1 block)
CCCCN1C(=O)c2ccccc2C1=O	none (no result: DT40 TDP1 CPT, DT40 TDP1 no CPT, ClpP mod)
CNC(=O)CSc1nc2cc(S(=O)(=O)Nc3ccc(OC)cc3)ccc2o1	none (no result: TDP1 block)
COc1ccccc1NC(=O)c1cc2c(CO)cnc(C)c2oc1=Nc1ccc(OC)c(OC)c1	DT40 TDP1 CPT 9.2µM, DT40 TDP1 no CPT inconclusive (no result: TDP1 block)
CC1CCN(S(=O)(=O)c2cn(CC(=O)Nc3ccc(F)c(Cl)c3)c(=O)c3ccccc23)CC1	DT40 TDP1 CPT 23µM, DT40 TDP1 no CPT 23µM

Source: PubChem BioAssay
